This note sets out measurements from PubChem BioAssay AID1845 (The Scripps Research Institute Molecular Screening Center, 2009).

Screen size: about 290,000 compounds; about 490 (0.17%) were called active. Cut-off read from the data, not from the text of the source: active = inhibition above about 37%; inactive = the rest. The list comes from a sample in which actives are over-represented; it also holds similar structures and randomly drawn compounds.

A short description of this test: DNA intercalator displacement agents – biochemical, FID fluorescence, artefact control for HCV NS3 helicase inhibitor project, primary screen (AID 1845).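 Note: 0% = vehicle and 100% = reference compound; higher means more ethidium bromide displaced from hairpin DNA.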 Conditions: DNA fluorescent intercalator displacement, at 7.9 µM, hits give high values.
In the case of `O=C(NCCN1CCOCC1)c1ccc(/C=C2\Sc3ccccc3N(Cc3ccc(F)cc3)C2=O)cc1`, the inhibition was 0.94% (inactive).
In the case of `CCOC(=O)C1(Cc2ccccc2C)CCCN(C(=O)c2ccc(COC)o2)C1` (stereo not drawn) it was -43.4% (inactive).
The figure for `CC1CC(C)CN(CCCNC(=O)Cn2ncc3c([nH]c4ccccc43)c2=O)C1` (stereo not drawn) is 5.73% (inactive); for `CC1CN(C(=O)CCC(=O)NC2CCN(Cc3ccccc3)CC2)c2ccccc2O1` (stereo not drawn) it is 2.82% (inactive).
For `Cc1ccn(CCC(=O)N2c3ccccc3CC2C)n1` (stereo not drawn), the inhibition is -9.3% (inactive).
As for `CN1CCN(c2ccc(S(=O)(=O)N3CCCCC3)cc2NC(=O)Cc2ccccc2F)CC1`, the inhibition is 17.4% (inactive).
The figure for `Nc1nc(Nc2ccccc2)nc(NCCO)c1[N+](=O)[O-]` is -6.38% (inactive); for `Cc1ccc(C(=O)N/C(=C/c2ccc(-c3cccc([N+](=O)[O-])c3)o2)C(=O)NCCCN(C)C)cc1` it is 41.5% (active).
In the case of `OCCN1CCN(c2nnc(-c3ccccc3)c3ccccc23)CC1` it was -5.67% (inactive).
In the case of `O=C(Cn1ccc2cc(S(=O)(=O)N3CCCC3)ccc21)NCc1ccccc1` it was -16.4% (inactive); in that of `O=S(=O)(NCC1CC1)c1ccc(F)c(Cl)c1`, -2.55% (inactive); in that of `O=C(CNC(=O)OCc1ccccc1)NC1CCCCNC1=O` (stereo not drawn), 0.17% (inactive).
As for `Cc1ccccc1C(=O)N1CCN(c2ccc(NC(=O)c3cccs3)cc2)CC1`, the inhibition was -49.5% (inactive).
The figure for `CN(CCO)S(=O)(=O)c1ccc2c(c1)C(=O)c1cc(S(=O)(=O)N(C)CCO)ccc1-2` is 0.99% (inactive); for `CSc1ncc(C(=O)Nc2ccc(C)cc2C)c(C)n1` it is -12.3% (inactive).
In the case of `Cc1cccc(OCC(=O)NCCCNC(=O)c2ccccn2)c1` it was -16.1% (inactive); in that of `CCc1ccc(NC(=O)COC(=O)c2cccs2)cc1`, -15% (inactive); in that of `C/C(=N\Nc1cccc(C(=O)O)c1)c1ccc2c(c1)Nc1ccccc1S2`, -16.1% (inactive).
The figure for `C=CCOc1ccc(/C=C/C(=O)OCC(=O)NC2CCCCCC2)cc1` is -19.4% (inactive); for `Cc1cnc(C)c(N2CCN(C(=O)C3CCC(=O)N(CCc4cccc(F)c4)C3)CC2)n1` (stereo not drawn) it is -38.6% (inactive).
`CCN(CC)CCOc1ccc2c(c1)C(=NNC(=O)c1ccccn1)c1cc(OCCN(CC)CC)ccc1-2`: the inhibition was 98.8% (active).
In the case of `COc1ccc(CNC(=O)C(c2ccc(O)cc2)N(Cc2ccco2)C(=O)c2snc(C(N)=O)c2N)cc1` (stereo not drawn) it was -26.1% (inactive); in that of `CC(NC(=O)CNC(=O)Cc1cccc2ccccc12)c1ccc(S(N)(=O)=O)cc1` (stereo not drawn), -27.1% (inactive).

Usually inhibition stands for the drop in the measured response relative to a control, in per cent.
